In the library only some 7.1% were active in any assay of this set; here they are far more common.
IL1B secr inh: qHTS for Inhibitors of Inflammasome Signaling: IL-1-beta AlphaLISA Primary Screen; THP-1 LPS/ATP IL-1B secretion, AlphaLISA, 16 h; hits give low values; activity change, % at 57.5 µM; 360,000 compounds, 4.7% hits; in the data active = activity change below about -50%; inconclusive = mostly about -30% to -49%; also: % is scaled to controls: 0 for no effect and ±100 for the full control effect
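THP-1 cells pretreated 1 hr with compounds (up to 57.5 uM final), then stimulated with LPS (250 ng/mL final) plus ATP (1.25 mM final); secreted IL-1B measured by AlphaLISA after 16 hr, decreased signal indicating inhibition.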
MCF10A rereplic: A quantitative high throughput screen for small molecules that induce DNA re-replication in MCF 10a normal breast cells. MCF 10A DNA re-replication, Hoechst nuclear intensity, 48 h. 350,000 compounds, 2.9% hits. AID 624296, 2012. Potency, µM (highest dose often 46.1 µM), without a hit: at the top dose activity, positive = re-replication, hits mostly activators; also: potency is read from the fitted curve at half-maximal effect; % of control where 0% means no effect; nearly all actives have a fitted effect of over 50% in size
ATXN viability: Viability Counterscreen for Primary qHTS for Inhibitors of ATXN expression. 400,000 compounds, 0.49% hits. S2 cells (HEK-293 line with an ATXN2-luciferase reporter) viability, CellTiter-Fluor protease fluorescence, 24 h. AID 651635, 2014. Potency, µM (doses to about 56.7 µM), usual class: cytotoxic; also: potency is read from the fitted curve at half-maximal effect; nearly all actives have a fitted effect of over 40% in size
SW480 rereplic: A quantitative high throughput screen for small molecules that induce DNA re-replication in SW480 colon adenocarcinoma cells; SW480 DNA re-replication, Hoechst DNA content imaging, 48 h; Potency, µM (series often up to 46.1 µM), without a hit: at the top dose re-replication activation, hits mostly activators; 340,000 compounds, 1.8% hits; AID 624297, 2012; also: potency is read from the fitted curve at half-maximal effect; % of control where 0% means no effect; nearly all actives have a fitted effect of over 55% in size
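SW480 cells exposed to compounds for 48 hr at 37 C, 5% CO2, then Hoechst-stained 40 min. Nuclear DNA content imaged by fluorescence scanning (405 nm excitation, 500-530 nm emission); re-replication scored as increased high-intensity nuclei.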
PINK1 expr mod: A Quantitative High throughput Screen to Identify Chemical Modulators of PINK1 Expression | PINK1 immunofluorescence, high-content cytometry, 24 h | Potency, µM (doses to about 76.6 µM), inactives show at the highest dose activation (PINK1 increase), most hits filed as activators | 410,000 compounds, 0.2% hits; active = well fitted activation curve with a large enough effect; inconclusive = small, poorly fitted or top-dose-only effect; cell line not stated here; also: potency is read from the fitted curve at half-maximal effect; % of control where 0% means no effect; nearly all actives have a fitted effect of over 65% in size
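Stable cell line treated 24 h with compounds at 5 concentrations (CCCP controls), then fixed and immunostained for PINK1 plus nuclear and cell stains; PINK1 immunofluorescence quantified by laser-scanning microplate cytometry.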
ATXN2 expr inh: Primary qHTS for Inhibitors of ATXN expression; HEK-293 ATXN2-luciferase reporter, luminescence, 24 h; Potency, µM (titrated, usually from 57 µM), inactives show top-dose activity change, negative = inhibition, hits mostly inhibitors; 360,000 compounds, 0.72% hits; also: potency is read from the fitted curve at half-maximal effect; % is scaled to controls: 0 for no effect and ±100 for the full control effect; nearly all actives have a fitted effect of over 55% in size
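ATXN2-luciferase reporter cells (luciferase flanked by upstream and downstream ATXN2 gene portions) were treated 24 h at 37 °C with compounds at up to 57 uM. SteadyGlo luminescence gave expression; GF-AFC fluorescence gave viability.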
Starred values were filed as active, the others as inactive; [ ] = another dose, or the depositor's remark. Unless noted, calls follow the shape of the dose curve; as a rule, active = well fitted curve in the direction sought with a large enough effect; inconclusive = small, poorly fitted or top-dose-only effect, or another doubt; inactive = no such curve, though single readings can be large; an effect the other way counts as inactive or inconclusive.

What do the screens show for `NC(=O)c1ccc(-c2ccc(Br)cc2)o1`?
IL1B secr inh: -24; MCF10A rereplic: 14%; ATXN viability: inactive; SW480 rereplic: 0%; PINK1 expr mod: -4%; ATXN2 expr inh: 41%

Results for CC(=O)Nc1ccc(S(=O)(=O)N2CCC(n3c(C)nc4cccnc43)CC2)cc1 ?
ATXN viability: inactive; PINK1 expr mod: 1%; ATXN2 expr inh: 7%

What do the screens show for `Nc1c(C(=O)NCCN2CCOCC2)c2nc3ccccc3nc2n1CCc1ccccc1`?
IL1B secr inh: -59*; MCF10A rereplic: 1.8µM*; SW480 rereplic: 16µM*; PINK1 expr mod: 0%[38.3 µM]; ATXN2 expr inh: inconclusive

Results for COc1cccc(NS(=O)(=O)c2cc(-c3cnc(C4CC4)o3)ccc2C)c1 ?
ATXN viability: inconclusive; PINK1 expr mod: 3%; ATXN2 expr inh: inconclusive

What do the screens show for `CCCN(Cc1cc2cccc(C)c2[nH]c1=O)C(=O)c1cccc(Cl)c1`?
ATXN viability: inactive; PINK1 expr mod: -2%; ATXN2 expr inh: -2%

What do the screens show for `CC(C)(C)c1ccc(C(=O)Nc2cccc([N+](=O)[O-])c2)cc1`?
IL1B secr inh: -98*; MCF10A rereplic: inconclusive; ATXN viability: inconclusive; SW480 rereplic: -79%; PINK1 expr mod: 45µM*; ATXN2 expr inh: -28%

What do the screens show for `Cc1ccc(C(O)c2ncc(-c3cccc(C(F)(F)F)c3)[nH]2)c(C)c1` (centres undefined)?
IL1B secr inh: -23; ATXN viability: inconclusive; PINK1 expr mod: 21%; ATXN2 expr inh: -10%

How did COc1cccc(CNc2nc(NCC3CC3)nc3ccsc23)c1OC do in these assays?
IL1B secr inh: -101*; ATXN viability: 16µM*; PINK1 expr mod: inconclusive; ATXN2 expr inh: 0%

Results for N#Cc1c(Nc2ccccc2)s[nH]c1=O ?
IL1B secr inh: inconclusive; MCF10A rereplic: inconclusive; ATXN viability: inactive; SW480 rereplic: inconclusive; PINK1 expr mod: 2%; ATXN2 expr inh: -12%

What do the screens show for `Cc1cc(O)c(C(C)C)cc1N=Cc1ccc(N(C)C)cc1`?
IL1B secr inh: -8; MCF10A rereplic: 21µM*; ATXN viability: inactive; SW480 rereplic: inconclusive; PINK1 expr mod: 0%; ATXN2 expr inh: inconclusive

Results for CC1=NN(c2nc(-c3ccc(C)cc3)cs2)C(=O)C1N=Nc1cccc(O)c1 (centres undefined) ?
IL1B secr inh: 32; MCF10A rereplic: -7%; ATXN viability: inactive; SW480 rereplic: 5%; PINK1 expr mod: 4%; ATXN2 expr inh: -4%

Results for O=C(Nc1ccccn1)c1ccc(COc2ccccc2Cl)o1 ?
IL1B secr inh: -13; MCF10A rereplic: inconclusive; ATXN viability: inactive; SW480 rereplic: 9%; PINK1 expr mod: -1%; ATXN2 expr inh: 30%

Results for Cc1ccnc(NC(=O)C2CCN(S(=O)(=O)c3cccc4nsnc34)CC2)c1 ?
IL1B secr inh: -53*; MCF10A rereplic: inconclusive; ATXN viability: inactive; SW480 rereplic: 10%; PINK1 expr mod: 1%; ATXN2 expr inh: -2%

Results for CCc1ccc(CN(C)C(=O)c2cc(COc3cccc4cnccc34)on2)cc1 ?
IL1B secr inh: -6; MCF10A rereplic: 21µM*; ATXN viability: inactive; SW480 rereplic: -10%; PINK1 expr mod: 7%

Results for CN1CCN(Cc2nc3ccccc3c(=O)n2Cc2nc(-c3ccccc3F)cs2)CC1 ?
IL1B secr inh: inconclusive; MCF10A rereplic: 7%; ATXN viability: inactive; SW480 rereplic: 24%; PINK1 expr mod: 4%; ATXN2 expr inh: -16%

How did C[C@H](CCC(=O)O)[C@H]1CC[C@H]2[C@H]3[C@@H](CC[C@]12C)[C@@]1(C)CC[C@@H](O)C[C@H]1C[C@@H]3O do in these assays?
ATXN2 expr inh: -2%

Screening data deposited in PubChem by National Center for Advancing Translational Sciences (NCATS).
